# Results as given in PubChem BioAssay (NCATS).
# “And” between values parts separate entries of the source, which are not always exact repeats. Identical values can stand only once. Inconclusive results are not listed. Entries that show only a call come without a potency. More than one record can exist for a structure, and the calls need not agree. The source made the active and inactive calls. Unless noted, the call rests on the fitted dose curve; in most records, active means well fitted curve in the direction sought with a large enough effect; inconclusive means small, poorly fitted or top-dose-only effect, or another doubt; inactive means no such curve, though single readings can be large; an effect the other way counts as inactive or inconclusive.
# Legend:
# [1] = biological target: Protein phosphatase 1D (Homo sapiens) (UniProt O15297); test: RapidFire Mass Spectrometry qHTS Assay for Modulators of WT P53-Induced Phosphatase 1 (WIP1) (AID 1347424);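 further: amount of dephosphorylated VEPPL-S-QETFS peptide product formed by WIP1; series mostly up to about 63 µM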
# Protein phosphatase 1D (Homo sapiens), sequence (O15297 whole entry, looked up): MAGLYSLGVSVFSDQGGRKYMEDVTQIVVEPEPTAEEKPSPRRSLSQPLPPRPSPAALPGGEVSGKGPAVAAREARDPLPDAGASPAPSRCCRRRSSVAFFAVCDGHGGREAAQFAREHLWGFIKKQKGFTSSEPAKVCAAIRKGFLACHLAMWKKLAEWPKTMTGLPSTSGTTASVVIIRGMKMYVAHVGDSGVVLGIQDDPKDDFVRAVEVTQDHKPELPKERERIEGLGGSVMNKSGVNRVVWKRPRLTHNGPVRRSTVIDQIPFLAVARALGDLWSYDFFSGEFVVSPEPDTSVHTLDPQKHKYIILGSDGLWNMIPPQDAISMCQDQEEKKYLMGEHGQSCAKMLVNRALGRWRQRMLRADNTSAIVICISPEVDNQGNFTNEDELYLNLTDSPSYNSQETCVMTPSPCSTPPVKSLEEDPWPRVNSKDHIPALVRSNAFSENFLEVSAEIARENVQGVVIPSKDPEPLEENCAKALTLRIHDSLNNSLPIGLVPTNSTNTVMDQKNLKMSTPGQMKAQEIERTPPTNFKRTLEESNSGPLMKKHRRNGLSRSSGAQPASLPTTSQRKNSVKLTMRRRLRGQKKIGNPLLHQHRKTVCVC
# How it was run: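 WIP1 (10 nM final) was preincubated 1 h at room temperature with compounds in Tris-HCl pH 7.5, 30 mM MgCl2, TCEP, EGTA, BSA; 2 uM VEPPL-pS-QETFS phosphopeptide was added for 5 min, quenched with formic acid, and dephosphorylated product quantified by RapidFire MS.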
# [2] = biological target: Protein phosphatase 1D (Homo sapiens) (UniProt O15297); test: Rhodamine-PBP qHTS Assay for Modulators of WT P53-Induced Phosphatase 1 (WIP1) (AID 1347425)
# How it was run: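 Read-out: Rhodamine-PBP fluorescence (ex 525/em 598 nm) for released Pi, read each minute for 11 min after adding 10 uM VEPPL-pS-QETFS; signal taken as f1 minus pre-substrate f0. Enzyme 5 nM WIP1 with 1 hr room-temperature compound preincubation.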
# [3] = Primary qHTS for inhibitors of La Crosse Virus (LACV) - induced cell death in SH-SY5Y cells (AID 1508616);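 further: top concentration of the series differs between compounds; higher means more rescue of cells from virus-induced death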
# How it was run: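 Protection against LACV-induced cell death is scored in SH-SY5Y cells exposed to compounds and virus (0.01 MOI) for 6 days. Data normalized to virus-infected DMSO wells and virus-free DMSO wells.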
# [4] = A High-Content qHTS Against Drug Library for the Identification of Small Molecules that Inhibit DYT1 Early Onset Primary Dystonia-Associated Cell Pathology (AID 1645839; calls by dose curve; further: series mostly up to about 46 µM)
# How it was run: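 Readout: %pathology, the punctate EGFP-TorsinA distribution from imaging, as the primary channel and cell count as the toxicity counterscreen. HEK293 Flp-In cells expressing delE TorsinA were induced with tetracycline and treated with compound for 48 h.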
# [5] = biological target: Cytochrome P450 2D6 (Homo sapiens) (UniProt P10635); test: Cytochrome P450 family 2 subfamily D member 6 (CYP2D6) small molecule antagonists: luciferase biochemical (cell-free) qHTS assay (AID 1645840; active means well fitted curve in the direction sought with a large enough effect in the repeat runs; an effect the other way counts as inactive or inconclusive; further: series mostly up to about 57 µM; nearly all actives have a fitted effect of over 55% in size)
# Cytochrome P450 2D6 (Homo sapiens), sequence (P10635 whole entry, looked up): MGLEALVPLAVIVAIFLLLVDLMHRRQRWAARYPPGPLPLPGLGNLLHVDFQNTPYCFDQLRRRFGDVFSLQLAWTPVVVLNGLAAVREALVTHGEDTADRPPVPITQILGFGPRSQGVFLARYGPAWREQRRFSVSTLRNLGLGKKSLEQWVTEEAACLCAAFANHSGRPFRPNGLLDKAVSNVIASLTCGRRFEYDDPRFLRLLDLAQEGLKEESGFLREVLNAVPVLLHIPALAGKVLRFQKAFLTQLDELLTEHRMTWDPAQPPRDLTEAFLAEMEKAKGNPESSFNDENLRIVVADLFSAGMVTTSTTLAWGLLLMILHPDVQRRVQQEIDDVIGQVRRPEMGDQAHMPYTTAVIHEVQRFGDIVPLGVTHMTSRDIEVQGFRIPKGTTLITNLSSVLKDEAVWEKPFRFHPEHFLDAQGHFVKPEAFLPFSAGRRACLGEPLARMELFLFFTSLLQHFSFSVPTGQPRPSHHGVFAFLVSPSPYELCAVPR
# How it was run: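 P450-Glo luminescent screen: recombinant CYP2D6 enzyme–proluciferin substrate mix preincubated with compound 10 min at room temperature, then NADPH regeneration added for 1 h at room temperature. Detection reagent added for 20 min; luciferin light read as relative luminescence units.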
# [6] = biological target: Cytochrome P450 2C9 (Homo sapiens) (UniProt P11712); test: Cytochrome P450 family 2 subfamily C member 9 (CYP2C9) small molecule antagonists: luciferase biochemical (cell-free) qHTS assay (AID 1645842; active means well fitted curve in the direction sought with a large enough effect in the repeat runs; an effect the other way counts as inactive or inconclusive; further: series mostly up to about 57 µM; nearly all actives have a fitted effect of over 55% in size)
# Cytochrome P450 2C9 (Homo sapiens), sequence (P11712 whole entry, looked up): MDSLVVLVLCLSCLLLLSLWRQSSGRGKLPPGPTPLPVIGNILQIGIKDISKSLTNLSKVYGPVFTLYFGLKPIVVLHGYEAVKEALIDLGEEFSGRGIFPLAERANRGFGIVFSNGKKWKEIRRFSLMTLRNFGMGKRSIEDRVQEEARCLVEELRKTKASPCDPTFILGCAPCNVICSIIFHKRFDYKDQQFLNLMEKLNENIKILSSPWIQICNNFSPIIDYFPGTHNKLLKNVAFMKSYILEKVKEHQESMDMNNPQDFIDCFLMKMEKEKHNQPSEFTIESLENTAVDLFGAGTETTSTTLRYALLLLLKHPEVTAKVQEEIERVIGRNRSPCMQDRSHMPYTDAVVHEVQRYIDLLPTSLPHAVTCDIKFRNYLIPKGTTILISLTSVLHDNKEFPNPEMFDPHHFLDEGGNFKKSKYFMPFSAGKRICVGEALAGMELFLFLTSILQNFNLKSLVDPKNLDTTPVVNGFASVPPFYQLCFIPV
# How it was run: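 Luminescence, after 20 min with luciferin detection reagent, reflected CYP2C9 turnover during a 1 h NADPH-driven reaction at 37C. Enzyme-substrate mix contained 0.4% bovine serum albumin and was preincubated with compound 10 min at room temperature.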
# [7] = Primary qHTS for inhibitors of nuclear receptor binding SET domain protein 2 (NSD2) in an isogenic RCH-ACV NSD2 p.E1099K mutant (9B) (AID 1645876); further: nearly all actives have a fitted effect of over 70% in size
# [8] = Primary qHTS for inhibitors of nuclear receptor binding SET domain protein 2 (NSD2) in an RCH-ACV wild type WT cells (2C) (AID 1645877); further: nearly all actives have a fitted effect of over 70% in size
# [9] = biological target: Calcium and integrin-binding protein 1 (Homo sapiens) (UniProt Q99828); test: Primary qHTS for Identification of Calcium Integrin Binding Protein 1 (CIB1) Competitor (AID 1508620);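 further: GST tagged CIB1 binding a fluorescein labelled alphaIIb integrin peptide tracer; top concentration of the series differs between compounds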
# Calcium and integrin-binding protein 1 (Homo sapiens), sequence (Q99828 whole entry, looked up): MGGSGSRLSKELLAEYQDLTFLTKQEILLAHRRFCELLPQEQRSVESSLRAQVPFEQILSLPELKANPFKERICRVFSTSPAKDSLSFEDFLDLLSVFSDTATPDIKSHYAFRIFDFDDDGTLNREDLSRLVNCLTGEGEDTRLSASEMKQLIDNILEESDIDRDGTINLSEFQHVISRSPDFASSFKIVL
# How it was run: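 Fluorescence polarization competition: CIB1-GST (1 uM final) preincubated with compound 15 min at room temperature, then FITC-labeled alphaIIb peptide (100 nM final) added for another 15 min. Polarization read at Ex 480/Em 540.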
# [10] = Primary qHTS for small molecule stabilizers of the endoplasmic reticulum resident proteome: Secreted ER Calcium Modulated Protein (SERCaMP) assay (AID 1508630)
# How it was run: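 GLuc-SERCaMP-expressing SH-SY5Y cells, pretreated 16 h with compound, are challenged with thapsigargin to empty ER calcium stores; after 4 h, coelenterazine is added directly to the medium and luminescence is imaged.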
# [11] = Counterscreen qHTS for small molecule stabilizers of the endoplasmic reticulum resident proteome: GLuc-NoTag assay (AID 1508627);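 further: SH-SY5Y cells given compound then 100 nM thapsigargin to empty ER calcium; series mostly up to about 76 µM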
# How it was run: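 SH-SY5Y cells stably expressing constitutively secreted GLuc (no SERCaMP tag) were pre-incubated 5 h, treated with compound for 19 h, then 100 nM thapsigargin for 4 h at 37C; medium GLuc read by coelenterazine luminescence.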
# [12] = Validation qHTS assay for inhibitors of Activation Induced Cytidine Deaminase (AID): UDG Counterscreen signal (AID 1347427)
# How it was run: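 Counterscreen read of UDG activity (2 U/mL, 4/3x) in the FRET deamination format with AID (1 uM, 4/3x), DJC20/DJC23 substrates (250 nM, 4x), 4 h at room temperature. NaOH stop, fluorescence at 560 ex/665 em.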
# [13] = biological target: Single-stranded DNA cytosine deaminase (Homo sapiens) (UniProt Q9GZX7); test: Validation qHTS assay for inhibitors of Activation Induced Cytidine Deaminase (AID): AID signal (AID 1347429)
# Single-stranded DNA cytosine deaminase (Homo sapiens), sequence (Q9GZX7 whole entry, looked up): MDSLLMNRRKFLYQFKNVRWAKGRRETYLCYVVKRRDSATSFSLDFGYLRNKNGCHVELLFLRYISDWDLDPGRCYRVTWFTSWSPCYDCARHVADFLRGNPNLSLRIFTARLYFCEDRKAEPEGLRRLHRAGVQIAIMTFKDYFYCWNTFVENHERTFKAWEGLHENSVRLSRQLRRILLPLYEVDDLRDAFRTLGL
# How it was run: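 Fluorescence at 540 nm excitation and 590 nm emission reports ssDNA cytosine deamination by AID, with UDG in the same well. Compound-treated reactions ran 4 hr at room temperature with DJC20/DJC23 substrate, followed by 30 min NaOH treatment.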
# [14] = biological target: Calcium and integrin-binding protein 1 (Homo sapiens) (UniProt Q99828); test: Validation qHTS for Identification of Calcium Integrin Binding protein 1 (CIB1) Competitor (AID 1508618)
# How it was run: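 CIB1-GST (1 uM final) in 5 mM HEPES pH 7.4, 125 mM NaCl, 5 mM CaCl2, 0.01% Tween20 was preincubated 15 min at room temperature with compound (up to 114 uM), then FITC-alphaIIb peptide (100 nM) added for 15 min; fluorescence polarization read.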
# [15] = Confirmatory qHTS for small molecule stabilizers of the endoplasmic reticulum resident proteome: Secreted ER Calcium Modulated Protein (SERCaMP) assay (AID 1508628); further: potency means the concentration at half of the fitted maximal effect; nearly all actives have a fitted effect of over 40% in size
# How it was run: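 SH-SY5Y cells stably expressing GLuc-SERCaMP, treated 16 h with compound (primary 1.53, 7.67, 38.3 uM; confirmation 11 concentrations, up to 76.6 uM), then 100 nM thapsigargin for 4 h. Secreted Gaussia luciferase in medium read by coelenterazine luminescence.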
# Papain (Carica papaya) = Papain (Carica papaya) (UniProt P00784); test: Primary qHTS assay for inhibitors of the protease papain (AID 1645873);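 further: papain turnover of Z-FR-AMC read as the AMC fluorescence gain over 10 min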; further: potency means the concentration at half of the fitted maximal effect
# Papain (Carica papaya), sequence (P00784 whole entry, looked up): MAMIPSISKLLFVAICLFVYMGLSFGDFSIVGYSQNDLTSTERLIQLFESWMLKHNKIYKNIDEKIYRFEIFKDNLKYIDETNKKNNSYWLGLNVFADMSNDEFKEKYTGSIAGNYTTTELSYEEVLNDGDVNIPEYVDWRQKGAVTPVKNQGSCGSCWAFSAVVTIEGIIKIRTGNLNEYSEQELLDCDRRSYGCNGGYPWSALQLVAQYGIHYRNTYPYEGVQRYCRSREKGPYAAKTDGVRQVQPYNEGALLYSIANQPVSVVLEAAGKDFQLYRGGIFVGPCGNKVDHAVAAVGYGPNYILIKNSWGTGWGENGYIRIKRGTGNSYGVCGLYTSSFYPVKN
compound,measurement,setting,value
O=C1O[C@H]([C@@H](O)CO)C(O)=C1O,outcome,[1],inactive
same,outcome,[2],inactive
same,outcome,[3],inactive
same,Potency,[4],inactive
same,Potency,[5],inactive
same,Potency,[6],inactive
same,Potency,[7],inactive
same,Potency,[8],inactive
CC(C)(O)c1ccccc1CC[C@@H](SCC1(CC(=O)O)CC1)c1cccc(/C=C/c2ccc3ccc(Cl)cc3n2)c1,outcome,[3],inactive
same,Potency,[4],inactive
same,Potency,[5],inactive
same,Potency,[6],inactive
same,Potency,[7],inactive
same,Potency,[8],inactive
O=C(O)c1ccccc1-c1ccc(C(F)(F)F)cc1,outcome,[1],inactive
same,outcome,[2],inactive
same,outcome,[9],inactive
same,Potency,[10],inactive
same,Potency,[4],inactive
same,Potency,[5],inactive
same,Potency,[6],inactive
same,Potency,[7],inactive
same,Potency,[8],inactive
CN(C)CCCN1c2ccccc2CCc2ccccc21,outcome,[1],inactive
same,outcome,[2],inactive
same,Potency,[11],inactive
same,Potency,[6],inactive
O=C(O)c1ccccn1,outcome,[1],inactive
same,outcome,[2],inactive
same,outcome,[3],inactive
same,Potency,[10],inactive
same,Potency,[4],inactive
same,Potency,[7],inactive
same,Potency,[8],inactive
O=C(O)[C@H](O)c1ccccc1,outcome,[1],inactive
same,outcome,[2],inactive
same,outcome,[9],inactive
same,Potency,[4],inactive
same,Potency,[5],inactive
same,Potency,[6],inactive
same,Potency,[7],inactive
same,Potency,[8],inactive
CC(C)(C)[C@]1(O)CCN2C[C@H]3c4ccccc4CCc4cccc(c43)[C@@H]2C1,Potency,[12],inactive
same,Potency,[13],inactive
same,outcome,[3],inactive
same,outcome,[14],inactive
same,Potency,[15],12.6 µM (active)
same,Potency,Papain (Carica papaya),inactive and 15.8 µM (active)
